Values joined by “and” are separate entries in the source; they are usually repeats but may differ in a detail not shown here. Equal values may be shown once. Results filed as inconclusive are left out. More than one record can exist for a structure, and the calls need not agree. Active and inactive are the calls of the source. Rule for the calls: active = hit-call score of the fitted dose curve at least 0.9, where 1 is the maximum; inconclusive = response in the unintended direction; inactive = score below 0.9.
Experiments:
[1] = biological target: human AMP-activated Protein Kinase, alpha 1 (AMPKa1), PRKAA1 (gene 5562) (UniProt Q13131); test: NVS_ENZ_hAMPKa1: NovaScreen (NVS) Enzymatic Assay for human AMP-activated Protein Kinase, alpha 1 (AMPKa1) (AID 2283130)
In short: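 Recombinant human AMPKα1 activity was measured cell-free by fluorescent substrate conversion with electrophoretic mobility-shift separation, 1 h after dosing. Duplicate single-point screening was at 25 uM; actives (≥30% inhibition) were retested in concentration-response up to 50 uM.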

[2] = biological target: human Ephrin type-B Receptor 2 (EphB2), EPHB2 (gene 2048) (UniProt P29323); test: NVS_ENZ_hEphB2: NovaScreen (NVS) Enzymatic Assay for human Ephrin type-B Receptor 2 (EphB2) (AID 2283156)
In short: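 Recombinant kinase with fluorescent substrate, product separated by electrophoretic mobility shift, read 1 h after dosing. Duplicate 25 uM screen, then singleton concentration-response to 50 uM max; loss of signal versus DMSO.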

[3] = biological target: human Fibroblast Growth Factor Receptor 1 (FGFR1), FGFR1 (gene 2260) (UniProt P11362); test: NVS_ENZ_hFGFR1: NovaScreen (NVS) Enzymatic Assay for human Fibroblast Growth Factor Receptor 1 (FGFR1) (AID 2283159);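 for AC50: hits lower the signal so potencies describe inhibitors of the kinase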
Chain of human Fibroblast Growth Factor Receptor 1 (FGFR1), FGFR1 (gene 2260) (P11362 whole entry, looked up): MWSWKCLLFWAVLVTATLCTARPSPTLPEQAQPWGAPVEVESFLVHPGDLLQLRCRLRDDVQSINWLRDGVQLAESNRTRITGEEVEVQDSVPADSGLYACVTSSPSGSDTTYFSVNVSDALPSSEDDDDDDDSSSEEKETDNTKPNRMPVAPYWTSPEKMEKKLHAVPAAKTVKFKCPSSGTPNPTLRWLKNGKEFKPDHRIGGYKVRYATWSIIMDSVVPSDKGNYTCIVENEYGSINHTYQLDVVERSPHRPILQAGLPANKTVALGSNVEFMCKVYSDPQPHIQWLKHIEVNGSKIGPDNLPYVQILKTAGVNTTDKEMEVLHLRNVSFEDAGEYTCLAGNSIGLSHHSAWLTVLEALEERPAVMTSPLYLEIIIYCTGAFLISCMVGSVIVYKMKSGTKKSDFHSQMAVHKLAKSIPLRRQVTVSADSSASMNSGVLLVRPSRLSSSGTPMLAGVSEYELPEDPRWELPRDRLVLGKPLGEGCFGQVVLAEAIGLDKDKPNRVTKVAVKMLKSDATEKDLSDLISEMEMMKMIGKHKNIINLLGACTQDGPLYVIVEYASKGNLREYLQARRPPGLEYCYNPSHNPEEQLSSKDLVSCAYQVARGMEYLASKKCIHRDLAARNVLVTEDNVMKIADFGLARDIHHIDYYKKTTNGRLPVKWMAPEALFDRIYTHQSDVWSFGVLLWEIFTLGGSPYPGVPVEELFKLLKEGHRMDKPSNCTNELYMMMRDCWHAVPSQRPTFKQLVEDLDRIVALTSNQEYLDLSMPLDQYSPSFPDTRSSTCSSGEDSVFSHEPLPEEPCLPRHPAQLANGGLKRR
In short: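 Cell-free recombinant kinase with fluorescent substrate, product separated by electrophoretic mobility shift; read 1 hour after dosing, loss of signal relative to DMSO. Initial screen in duplicate at 25 uM, actives followed in concentration series.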

[4] = biological target: human NIMA (Never In Mitosis Gene A)-Related Kinase 2 (NEK2), NEK2 (gene 4751) (UniProt P51955); test: NVS_ENZ_hNEK2: NovaScreen (NVS) Enzymatic Assay for human NIMA (Never In Mitosis Gene A)-Related Kinase 2 (NEK2) (AID 2283188)
In short: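 Cell-free NEK2 enzyme activity after 1 h exposure, read by fluorescence with electrophoretic mobility shift separating substrate and product. Primary screen in duplicate at 25 uM; actives then run as concentration series. Loss of signal versus DMSO scored.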

[5] = biological target: rat Monoamine Oxidase, MAO-B, Central (MAOBC), Maob (gene 25750) (UniProt P19643); test: NVS_ENZ_rMAOBC: NovaScreen (NVS) Enzymatic Assay for rat Monoamine Oxidase, MAO-B, Central (MAOBC) (AID 2283238)
In short: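 MAO-B activity in rat brain tissue preparation, cell-free, measured radiometrically by scintillation counting 1.17 h after dosing. Screened in duplicate at 25 uM; actives then in concentration-response up to 50 uM. Loss of signal versus DMSO scored.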

[6] = biological target: human Caspase 10 (CASP10), CASP10 (gene 843) (UniProt Q92851); test: NVS_ENZ_hCASP10: NovaScreen (NVS) Enzymatic Assay for human Caspase 10 (CASP10) (AID 2283133)
In short: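 Recombinant human caspase-10 from E. coli, cell-free fluorogenic substrate assay read 1 h after dosing. Primary duplicate screen at 25 uM; hits (e.g. ≥30% inhibition) run singly in concentration-response up to 50 uM, normalised to DMSO.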

[7] = biological target: human Caspase 2 (CASP2), CASP2 (gene 835) (UniProt P42575); test: NVS_ENZ_hCASP2: NovaScreen (NVS) Enzymatic Assay for human Caspase 2 (CASP2) (AID 2283135)
Chain of human Caspase 2 (CASP2), CASP2 (gene 835) (P42575 whole entry, looked up): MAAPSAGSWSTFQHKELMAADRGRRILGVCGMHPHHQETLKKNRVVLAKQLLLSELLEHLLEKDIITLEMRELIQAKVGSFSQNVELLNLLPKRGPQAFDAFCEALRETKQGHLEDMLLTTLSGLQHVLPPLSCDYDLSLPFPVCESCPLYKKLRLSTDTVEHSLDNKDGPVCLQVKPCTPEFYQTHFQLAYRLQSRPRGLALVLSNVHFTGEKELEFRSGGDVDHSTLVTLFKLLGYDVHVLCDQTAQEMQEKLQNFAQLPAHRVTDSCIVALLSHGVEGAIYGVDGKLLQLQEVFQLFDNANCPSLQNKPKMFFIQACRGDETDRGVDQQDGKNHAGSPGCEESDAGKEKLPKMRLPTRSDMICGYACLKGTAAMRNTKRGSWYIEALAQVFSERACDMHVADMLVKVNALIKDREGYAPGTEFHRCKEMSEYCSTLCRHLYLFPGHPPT
In short: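 E. coli-expressed enzyme in a cell-free protease assay, fluorescence read 1 h after dosing. Compounds at 25 uM in duplicate, with concentration-response up to 50 uM for hits; loss of signal against DMSO baseline.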

[8] = biological target: human Aurora Kinase A - serine/threonine-protein Kinase 6 (AurA), AURKA (gene 6790) (UniProt O14965); test: NVS_ENZ_hAurA: NovaScreen (NVS) Enzymatic Assay for human Aurora Kinase A - serine/threonine-protein Kinase 6 (AurA) (AID 2283142)
Chain of human Aurora Kinase A - serine/threonine-protein Kinase 6 (AurA), AURKA (gene 6790) (O14965 whole entry, looked up): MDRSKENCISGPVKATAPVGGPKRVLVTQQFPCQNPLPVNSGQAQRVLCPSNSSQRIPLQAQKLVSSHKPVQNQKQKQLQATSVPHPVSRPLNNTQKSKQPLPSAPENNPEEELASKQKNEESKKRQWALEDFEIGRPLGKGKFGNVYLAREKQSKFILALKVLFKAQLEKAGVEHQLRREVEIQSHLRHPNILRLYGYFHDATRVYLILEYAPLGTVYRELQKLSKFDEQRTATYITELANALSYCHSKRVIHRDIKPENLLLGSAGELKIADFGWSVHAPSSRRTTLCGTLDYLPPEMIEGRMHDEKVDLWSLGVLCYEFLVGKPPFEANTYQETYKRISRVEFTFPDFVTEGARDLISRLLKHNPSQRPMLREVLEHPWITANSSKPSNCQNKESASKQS
In short: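 Cell-free enzymatic assay with human Aurora A, 1 hour after dosing. Fluorescent substrate turnover detected after electrophoretic mobility shift separation of substrate and product. Screened at 25 uM, actives retested in concentration-response up to 50 uM.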

[9] = biological target: human Epidermal Growth Factor Receptor (EGFR), EGFR (gene 1956) (UniProt P00533); test: NVS_ENZ_hEGFR: NovaScreen (NVS) Enzymatic Assay for human Epidermal Growth Factor Receptor (EGFR) (AID 2283151)
Chain of human Epidermal Growth Factor Receptor (EGFR), EGFR (gene 1956) (P00533 whole entry, looked up): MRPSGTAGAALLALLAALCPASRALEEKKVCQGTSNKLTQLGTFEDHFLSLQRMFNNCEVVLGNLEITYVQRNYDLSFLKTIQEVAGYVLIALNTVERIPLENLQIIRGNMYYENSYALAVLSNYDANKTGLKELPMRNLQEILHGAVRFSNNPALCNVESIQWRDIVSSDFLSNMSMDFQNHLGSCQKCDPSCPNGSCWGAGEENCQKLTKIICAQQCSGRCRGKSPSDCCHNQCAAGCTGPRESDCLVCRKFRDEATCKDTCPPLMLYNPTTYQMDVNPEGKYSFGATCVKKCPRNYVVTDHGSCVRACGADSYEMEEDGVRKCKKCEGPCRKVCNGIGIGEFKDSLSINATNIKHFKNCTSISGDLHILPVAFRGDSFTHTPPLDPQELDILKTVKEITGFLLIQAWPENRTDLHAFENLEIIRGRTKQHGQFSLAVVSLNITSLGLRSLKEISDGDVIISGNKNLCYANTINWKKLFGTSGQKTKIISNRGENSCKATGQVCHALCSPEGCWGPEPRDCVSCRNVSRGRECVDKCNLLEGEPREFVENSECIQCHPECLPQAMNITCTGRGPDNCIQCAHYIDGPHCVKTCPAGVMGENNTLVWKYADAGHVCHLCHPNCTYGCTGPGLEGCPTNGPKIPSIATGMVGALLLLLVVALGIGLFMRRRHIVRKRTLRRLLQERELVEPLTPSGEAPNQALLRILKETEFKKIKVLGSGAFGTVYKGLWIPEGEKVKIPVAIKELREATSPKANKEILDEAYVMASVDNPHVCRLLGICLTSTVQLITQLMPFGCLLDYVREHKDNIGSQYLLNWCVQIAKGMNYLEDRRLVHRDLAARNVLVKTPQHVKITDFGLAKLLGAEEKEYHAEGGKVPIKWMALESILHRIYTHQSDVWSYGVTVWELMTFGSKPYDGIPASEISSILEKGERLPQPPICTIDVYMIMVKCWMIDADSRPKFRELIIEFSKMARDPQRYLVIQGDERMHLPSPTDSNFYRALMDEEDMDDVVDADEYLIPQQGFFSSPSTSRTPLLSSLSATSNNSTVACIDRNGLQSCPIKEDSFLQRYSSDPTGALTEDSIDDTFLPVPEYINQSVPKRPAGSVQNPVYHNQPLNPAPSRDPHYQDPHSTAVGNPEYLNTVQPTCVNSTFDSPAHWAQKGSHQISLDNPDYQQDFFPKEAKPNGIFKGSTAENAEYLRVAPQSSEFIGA
In short: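 Cell-free kinase assay, fluorescence plus electrophoretic mobility shift separating substrate and product, read 1 hour after dosing; loss of signal vs DMSO. Duplicate screen at 25 uM, then concentration-response to 50 uM.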

[10] = biological target: human IkappaB Kinase alpha (IKKa), CHUK (gene 1147) (UniProt O15111); test: NVS_ENZ_hIKKa: NovaScreen (NVS) Enzymatic Assay for human IkappaB Kinase alpha (IKKa) (AID 2283167)
Chain of human IkappaB Kinase alpha (IKKa), CHUK (gene 1147) (O15111 whole entry, looked up): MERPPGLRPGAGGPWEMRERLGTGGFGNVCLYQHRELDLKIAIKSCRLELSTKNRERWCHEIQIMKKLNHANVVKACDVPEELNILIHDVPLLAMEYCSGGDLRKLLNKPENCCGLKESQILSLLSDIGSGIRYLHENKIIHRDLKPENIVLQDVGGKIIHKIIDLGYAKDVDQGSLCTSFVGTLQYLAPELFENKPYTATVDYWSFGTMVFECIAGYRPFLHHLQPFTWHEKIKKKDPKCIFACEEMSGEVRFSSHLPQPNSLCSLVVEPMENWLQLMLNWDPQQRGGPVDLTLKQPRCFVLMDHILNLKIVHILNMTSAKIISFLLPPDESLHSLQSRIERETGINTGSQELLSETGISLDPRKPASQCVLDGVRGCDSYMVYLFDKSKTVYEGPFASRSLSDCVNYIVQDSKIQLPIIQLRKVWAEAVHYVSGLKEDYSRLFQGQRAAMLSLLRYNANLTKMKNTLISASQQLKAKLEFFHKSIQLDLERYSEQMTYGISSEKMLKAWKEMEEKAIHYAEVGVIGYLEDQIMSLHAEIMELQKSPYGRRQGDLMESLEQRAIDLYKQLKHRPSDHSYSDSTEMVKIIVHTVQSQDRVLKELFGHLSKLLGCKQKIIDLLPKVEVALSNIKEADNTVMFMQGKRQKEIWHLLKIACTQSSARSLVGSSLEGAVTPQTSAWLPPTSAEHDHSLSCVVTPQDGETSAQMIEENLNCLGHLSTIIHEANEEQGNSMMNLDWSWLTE
In short: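 Cell-free recombinant human IKKa with fluorescent substrate, product separated by electrophoretic mobility shift; read 1 hour after dosing. Primary screen duplicate at 25 uM, actives then concentration-response up to 50 uM; loss of signal relative to DMSO.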

[11] = biological target: human Matrix Metalloproteinase-1 (MMP1), MMP1 (gene 4312) (UniProt P03956); test: NVS_ENZ_hMMP1: NovaScreen (NVS) Enzymatic Assay for human Matrix Metalloproteinase-1 (MMP1) (AID 2283181)
In short: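 Human MMP1 enzyme activity measured by fluorescence 1 h after dosing, cell-free, with a specific substrate. Screened in duplicate at 25 uM; hits (e.g. 30% inhibition) run in concentration-response up to 50 uM; loss of signal versus DMSO.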

[12] = biological target: human p21 Activated Kinase 4 (PAK4), PAK4 (gene 10298) (UniProt O96013); test: NVS_ENZ_hPAK4: NovaScreen (NVS) Enzymatic Assay for human p21 Activated Kinase 4 (PAK4) (AID 2283189)
Chain of human p21 Activated Kinase 4 (PAK4), PAK4 (gene 10298) (O96013 whole entry, looked up): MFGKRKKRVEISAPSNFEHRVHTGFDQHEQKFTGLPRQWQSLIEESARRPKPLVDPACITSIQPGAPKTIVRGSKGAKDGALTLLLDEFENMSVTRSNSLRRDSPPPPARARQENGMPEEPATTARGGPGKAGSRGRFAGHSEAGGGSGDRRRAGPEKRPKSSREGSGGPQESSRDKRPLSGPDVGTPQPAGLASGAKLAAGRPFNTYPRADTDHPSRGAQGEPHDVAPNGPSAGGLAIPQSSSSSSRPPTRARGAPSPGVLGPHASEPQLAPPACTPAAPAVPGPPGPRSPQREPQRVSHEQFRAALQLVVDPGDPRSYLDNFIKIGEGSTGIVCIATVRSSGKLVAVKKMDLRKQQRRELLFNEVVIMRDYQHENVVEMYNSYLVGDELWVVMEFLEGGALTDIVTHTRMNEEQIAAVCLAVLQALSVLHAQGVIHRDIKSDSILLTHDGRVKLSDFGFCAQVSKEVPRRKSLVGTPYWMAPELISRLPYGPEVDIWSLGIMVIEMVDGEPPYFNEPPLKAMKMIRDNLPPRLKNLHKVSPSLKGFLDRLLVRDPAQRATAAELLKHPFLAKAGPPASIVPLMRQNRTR
In short: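 Cell-free recombinant human PAK4 activity assay; fluorescent substrate and product separated by electrophoretic mobility shift, read 1 h after dosing. Initially tested in duplicate at 25 uM, relative to DMSO baseline.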

[13] = biological target: human Protein Tyrosine Phosphatase Non-receptor Type 2 (PTPN2), PTPN2 (gene 5771) (UniProt P17706); test: NVS_ENZ_hPTPN2: NovaScreen (NVS) Enzymatic Assay for human Protein Tyrosine Phosphatase Non-receptor Type 2 (PTPN2) (AID 2283207)
In short: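 Cell-free recombinant enzyme with fluorescent substrate, product separated by electrophoretic mobility shift; read 1 h after dosing. Primary screen single concentration (25 uM) in duplicate; actives followed in concentration series; loss of signal versus DMSO.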

[14] = biological target: human Raf-1 Proto-Oncogene, serine/threonine Kinase (RAF1), RAF1 (gene 5894) (UniProt P04049); test: NVS_ENZ_hRAF1: NovaScreen (NVS) Enzymatic Assay for human Raf-1 Proto-Oncogene, serine/threonine Kinase (RAF1) (AID 2283216)
In short: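 Cell-free recombinant kinase with specific fluorescent substrate, product separated by electrophoretic mobility shift; read 1 h after dosing. Primary screen at 25 uM in duplicate; hits then run in concentration-response up to 50 uM, fitted as loss of signal versus DMSO.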

[15] = biological target: rat Monoamine Oxidase, MAO-B, Peripheral (MAOBP), Maob (gene 25750) (UniProt P19643); test: NVS_ENZ_rMAOBP: NovaScreen (NVS) Enzymatic Assay for rat Monoamine Oxidase, MAO-B, Peripheral (MAOBP) (AID 2283242)
[16] = biological target: rat Corticotropin Releasing Factor Receptor (CRF), Crhr1 (gene 58959) (UniProt P35353); test: NVS_GPCR_rCRF: NovaScreen (NVS) G Protein-Coupled Receptor Assay for rat Corticotropin Releasing Factor Receptor (CRF) (AID 2283300)
In short: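 Rat cortical membranes used as receptor source in a radioligand competitive displacement binding assay; scintillation read 2 h after dosing. Primary screen run in duplicate at 25 uM; loss of signal versus DMSO baseline indicates binding.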

[17] = biological target: human Protein Tyrosine Phosphatase Receptor Type C (PTPRC), PTPRC (gene 5788) (UniProt P08575); test: NVS_ENZ_hPTPRC: NovaScreen (NVS) Enzymatic Assay for human Protein Tyrosine Phosphatase Receptor Type C (PTPRC) (AID 2283212)
In short: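 Yeast-extracted human PTPRC used in a cell-free colorimetric enzyme activity read-out, 1 h after dosing. Primary screen in duplicate at 25 uM; actives rerun in concentration-response up to 50 uM, DMSO as baseline.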

[18] = biological target: human Tyrosine Protein Kinase Receptor Tie-2 (Tie2), TEK (gene 7010) (UniProt Q02763); test: NVS_ENZ_hTie2: NovaScreen (NVS) Enzymatic Assay for human Tyrosine Protein Kinase Receptor Tie-2 (Tie2) (AID 2283225)
In short: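 Recombinant human Tie2 kinase activity was read cell-free by fluorescence with electrophoretic mobility shift, 1 hour after dosing. The screen used 25 uM in duplicate, then concentration-response up to 50 uM. Signal loss was scored against DMSO.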

[19] = biological target: bovine Gamma-Aminobutyric Acid Type A Receptor BDZ, alpha 1 site (GABARa1), GABRA1 (gene 780973) (UniProt P08219); test: NVS_LGIC_bGABARa1: NovaScreen (NVS) Ligand-Gated Ion Channel Assay for bovine Gamma-Aminobutyric Acid Type A Receptor BDZ, alpha 1 site (GABARa1) (AID 2283321)
Chain of bovine Gamma-Aminobutyric Acid Type A Receptor BDZ, alpha 1 site (GABARa1), GABRA1 (gene 780973) (P08219 whole entry, looked up): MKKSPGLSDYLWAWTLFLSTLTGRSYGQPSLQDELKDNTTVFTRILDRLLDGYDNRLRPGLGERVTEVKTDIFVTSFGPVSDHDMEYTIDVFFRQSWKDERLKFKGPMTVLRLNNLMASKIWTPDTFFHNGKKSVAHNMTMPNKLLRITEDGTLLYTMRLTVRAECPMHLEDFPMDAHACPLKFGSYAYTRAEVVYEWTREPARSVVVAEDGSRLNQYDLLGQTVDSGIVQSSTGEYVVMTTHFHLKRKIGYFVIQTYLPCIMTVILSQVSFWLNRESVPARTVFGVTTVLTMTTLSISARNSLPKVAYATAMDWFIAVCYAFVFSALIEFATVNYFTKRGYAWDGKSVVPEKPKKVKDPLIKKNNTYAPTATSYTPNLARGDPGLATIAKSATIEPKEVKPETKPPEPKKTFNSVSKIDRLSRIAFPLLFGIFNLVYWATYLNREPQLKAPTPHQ
In short: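 Radioligand competition binding on bovine cortical membranes, 0.75 h, filter-based scintillation counting. Primary single concentration 25 uM in duplicate; actives rerun in concentration-response to 50 uM max. Loss of signal fitted versus DMSO.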

[20] = biological target: rat Oxytocin Receptor (OXT), Oxtr (gene 25342) (UniProt P70536); test: NVS_GPCR_rOXT: NovaScreen (NVS) G Protein-Coupled Receptor Assay for rat Oxytocin Receptor (OXT) (AID 2283330)
In short: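 Radioligand displacement on rat uterine membranes, 1 h incubation, filter-based scintillation counting. Chemicals were screened in duplicate at 25 uM, and those passing threshold were retested in concentration-response up to 50 uM. Loss of binding was fitted versus DMSO.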

Structure (SMILES): Oc1ccc(C(c2ccc(O)cc2)C(Cl)(Cl)Cl)cc1
- AC50 [1]: 19.6 µM (active)
- outcome [2]: inactive
- AC50 [3]: 33.1 µM (active)
- outcome [4]: inactive
- outcome [5]: inactive

Structure (SMILES): S=C(S)NCCNC(=S)S.[Mn+2].[S-]C([S-])=NCCN=C([S-])[S-].[Zn+2]
- outcome [6]: inactive
- outcome [7]: inactive
- AC50 [8]: 3.99 µM (active) and 2.8 µM (active)
- AC50 [9]: 9.13 µM (active) and 9.55 µM (active) and 21.4 µM (active)
- AC50 [10]: 18.2 µM (active)
- outcome [10]: inactive
- outcome [11]: inactive
- AC50 [12]: 5.61 µM (active) and 263 nM (active)
- AC50 [13]: 898 nM (active) and 519 nM (active)
- outcome [14]: inactive
- outcome [15]: inactive
- AC50 [16]: 25 µM (active)

Structure (SMILES): CC(C)(c1ccc(O)cc1)c1ccc(O)cc1
- outcome [9]: inactive
- outcome [2]: inactive
- outcome [3]: inactive
- outcome [12]: inactive
- outcome [17]: inactive
- outcome [18]: inactive
- outcome [19]: inactive
- AC50 [20]: 7.41 µM (active)

Reference: PubChem BioAssay (EPA / NIEHS)
